In PubChem BioAssay AID2284144 (EPA ToxCast) one finds AC50 data, which are given here for 1 compound.

Activity calls are given as the source filed them. The calls were made as follows: active = hit-call score of the fitted dose curve at least 0.9, where 1 is the maximum; inactive = score below 0.9.

Sequence of human Adrenoceptor alpha2C Antagonism, ADRA2C (gene 152) (P18825 whole entry, looked up): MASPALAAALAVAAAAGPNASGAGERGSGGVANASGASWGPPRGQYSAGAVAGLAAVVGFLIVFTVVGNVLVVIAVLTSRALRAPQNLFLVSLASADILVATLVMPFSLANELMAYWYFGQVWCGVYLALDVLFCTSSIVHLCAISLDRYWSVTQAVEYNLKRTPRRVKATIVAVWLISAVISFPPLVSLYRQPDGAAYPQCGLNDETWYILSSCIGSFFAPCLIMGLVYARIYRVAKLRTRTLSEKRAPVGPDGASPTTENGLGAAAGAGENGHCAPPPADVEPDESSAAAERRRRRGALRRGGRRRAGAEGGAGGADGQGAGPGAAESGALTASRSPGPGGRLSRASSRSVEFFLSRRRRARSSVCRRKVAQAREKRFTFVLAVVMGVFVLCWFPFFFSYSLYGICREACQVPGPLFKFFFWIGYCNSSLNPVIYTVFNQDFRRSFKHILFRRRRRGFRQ

The target of the experiment is human Adrenoceptor alpha2C Antagonism, ADRA2C (gene 152) (UniProt P18825). Briefly: ERF_TW_GPCR_hADRA2C: Eurofins (ERF) G Protein-Coupled Receptor (GPCR) Radioligand Binding LeadHunter Assay for human Adrenoceptor alpha2C Antagonism. The protocol:
ERF_TW_GPCR_hADRA2C is a biochemical, single-readout assay that uses extracted gene-proteins in a cell-free assay. Measurements were taken 1 hour after chemical dosing in a 96-well plate. See alpha2C Human Adrenoceptor GPCR Binding (Antagonist Radioligand) Assay, Panlabs.ERF_TW_GPCR_hADRA2C is an assay component calculated from the ERF_TW_GPCR_hADRA2C assay. It is designed to measure radioligand binding using a type of binding reporter as detected by scintillation counting with radiometry technology.Data from the assay component ERF_TW_GPCR_hADRA2C was analyzed at the assay endpoint, ERF_TW_GPCR_hADRA2C, in the positive analysis fitting direction relative to DMSO as the negative control and baseline of activity. Using a type of binding reporter, loss-of-signal activity can be used to understand changes in radioligand binding as they relate to gene ADRA2C. To generalize the intended target to other relatable targets, this assay endpoint is annotated to the gpcr intended target family, where the subfamily is adrenoceptor.
Human recombinant adrenergic alpha2C receptor expressed in CHO-K1 cells are used in modified Tris-HCl buffer pH 7.4. A 2 ug aliquot of membrane is incubated with 0.5 nM [3H]Rauwolscine for 60 minutes at 25C. […] Membranes are filtered and washed, the filters are then counted to determine [3H]Rauwolscine specifically bound. […]
As for `O=C(/C=C/c1ccc(O)cc1)CC(=O)/C=C/c1ccc(O)cc1`, the AC50 (as a rule, the concentration giving half of the maximal activity seen) is 602 nM (active).
